PubChem BioAssay AID720518 (National Center for Advancing Translational Sciences (NCATS), 2013)
Records with an inconclusive call do not appear. Entries that show only a call come without a potency. The source made the active and inactive calls. The call rests on the fitted dose curve.

assay: qHTS for Inhibitors of Cell Surface uPA Generation: Wild-type Protective Antigen (WT-PrAg) Counterscreen for Cherry-picked Compounds; settings: cells, WT protective antigen toxicity counterscreen; series mostly up to 115 µM

**Q.** For `O=C(c1cccc(F)c1)N1CCN(Cc2cccc(Br)c2)CC1`, which Potency is on record?
**A.** The Potency was “inactive”.

**Q.** For `Cc1cc(C)n2nc(CNS(=O)(=O)c3ccc(F)c(C)c3)nc2n1`, which Potency is on record?
**A.** Its Potency is “inactive”.

**Q.** For `O=C(CNC(=O)N1CC(=O)Nc2ccccc21)Nc1cc(Cl)ccc1Cl`, which Potency is on record?
**A.** The Potency was “inactive”.

**Q.** Which Potency does the source give for `CS/C(=C\[N+](=O)[O-])Nc1ccccc1` here?
**A.** Its Potency is “inactive”.

**Q.** For `COc1ccc2c(ccn2S(=O)(=O)c2ccccc2)c1`, which Potency is on record?
**A.** Its Potency is “inactive”.

**Q.** With `COc1ccc(-n2nc(C(=O)Nc3cc(OC)c(OC)c(OC)c3)c3ccccc3c2=O)c(OC)c1` as the compound, how does the Potency read?
**A.** The Potency was “inactive”.

**Q.** Which Potency does the source give for `Cn1cc(SCC(=O)Nc2nccs2)c2ccccc21` here?
**A.** Its Potency is “inactive”.

**Q.** For `C[C@@H](CSc1ccccc1)CN1CC[C@H](O)CCC1=O`, which Potency is on record?
**A.** The Potency was “inactive”.

**Q.** With `CC(=O)N1CCN(C(=O)CSc2cc(C)c(Br)cc2C)CC1` as the compound, how does the Potency read?
**A.** Its Potency is “inactive”.

**Q.** With `CCS(=O)(=O)N1CCC(C(=O)NCc2ccc(OC)cc2OC)CC1` as the compound, how does the Potency read?
**A.** The Potency was “inactive”.

**Q.** With `COCCN(C(=O)c1ccccc1OC)c1nnc(C)s1` as the compound, how does the Potency read?
**A.** The Potency was “inactive”.

**Q.** For `COc1ccc(C2=NOC(CNC(N)=S)C2)cc1` (centres undefined), which Potency is on record?
**A.** The Potency was “inactive”.

**Q.** Which Potency does the source give for `COc1ccc(CC(=O)OCC(=O)NNC(=O)c2ccccc2)cc1` here?
**A.** The Potency was “inactive”.

**Q.** Which Potency does the source give for `O=C(O)CCc1nn2c3ccccc3n(CC(=O)O)c2nc1=O` here?
**A.** Its Potency is “inactive”.

**Q.** With `O=C(NCCS(=O)(=O)N1CCC2(CC1)OCCO2)c1ccc(F)cc1` as the compound, how does the Potency read?
**A.** Its Potency is “inactive”.

**Q.** For `CCCn1nnc(NC(=S)NC(=O)c2ccccc2OC)n1`, which Potency is on record?
**A.** Its Potency is “inactive”.

**Q.** Which Potency does the source give for `C=C1C(=O)[C@@]23[C@H](O)C[C@@H]4C(C)(C)CC[C@H](O)[C@]4(C)[C@@H]2C[C@H](O)[C@@H]1[C@H]3O` here?
**A.** The Potency was “inactive”.

**Q.** With `Cc1cc(C(=O)NP(=O)(N2CCOCC2)N2CCOCC2)c(C)n1C1CC1` as the compound, how does the Potency read?
**A.** The Potency was “inactive”.

**Q.** Which Potency does the source give for `O=C(COc1cc2oc(=O)cc(-c3ccccc3)c2cc1Cl)NC(Cc1c[nH]c2ccc(O)cc12)C(=O)O` (centres undefined) here?
**A.** The Potency was “inactive”.

**Q.** Which Potency does the source give for `O=c1[nH]c(=O)n(-c2ccc(Cl)cc2)c(O)c1C=Nc1ccc(S(=O)(=O)Nc2nccs2)cc1` here?
**A.** Its Potency is “inactive”.

**Q.** With `COc1ccc(C(=O)N2CCN(c3ccc(C(C)=O)cc3)CC2)cc1S(=O)(=O)N1CCCC1` as the compound, how does the Potency read?
**A.** The Potency was “inactive”.

**Q.** With `O=C(O)CNS(=O)(=O)c1ccc2c(c1)Cc1cc(S(=O)(=O)NCC(=O)O)ccc1-2` as the compound, how does the Potency read?
**A.** The Potency was “inactive”.

**Q.** With `CCOc1cc(S(=O)(=O)NC2CC(C)(C)NC(C)(C)C2)ccc1Cl` as the compound, how does the Potency read?
**A.** Its Potency is “inactive”.

**Q.** With `Cc1ccc(S(=O)(=O)N2CCC(C)CC2)cc1` as the compound, how does the Potency read?
**A.** Its Potency is “inactive”.

**Q.** With `COc1cc(C(=O)Nc2nnc(C)s2)cc(OC)c1OC` as the compound, how does the Potency read?
**A.** Its Potency is “inactive”.

**Q.** Which Potency does the source give for `COc1ccc(C(C(=O)NC2CCCC2)N(C(=O)c2ccoc2C)c2ccc(C)c(C)c2)cc1` (centres undefined) here?
**A.** Its Potency is “inactive”.

**Q.** Which Potency does the source give for `COc1ccc(OC)c(NC(=O)C2CC2c2ccccc2)c1` (centres undefined) here?
**A.** The Potency was “inactive”.

**Q.** For `O=C(c1cc(COc2ccc(F)cc2Cl)on1)N1CCCCCC1`, which Potency is on record?
**A.** The Potency was “inactive”.

**Q.** With `Cc1cc(NC(=O)COc2cccc([N+](=O)[O-])c2)no1` as the compound, how does the Potency read?
**A.** Its Potency is “inactive”.

**Q.** Which Potency does the source give for `C=CCN1C=C2C(=O)C(C)(OC(=O)c3cnc4ccccc4n3)C(=O)C=C2C=C1/C=C/COC` (centres undefined) here?
**A.** Its Potency is “inactive”.

**Q.** With `O=C(NCCOc1ccc(F)cc1)C1CCN(S(=O)(=O)c2ccccc2)CC1` as the compound, how does the Potency read?
**A.** Its Potency is “inactive”.

**Q.** For `CCCCOc1ccc(S(=O)(=O)N2CCCCC2)cc1`, which Potency is on record?
**A.** The Potency was “inactive”.

**Q.** With `Cc1ccc2c(c1)N(CC(=O)NCCCc1ccccc1)C(=O)c1cccnc1O2` as the compound, how does the Potency read?
**A.** The Potency was “inactive”.

**Q.** Which Potency does the source give for `COc1ncnc(NS(=O)(=O)c2ccc(N)cc2)c1OC` here?
**A.** The Potency was “inactive”.

**Q.** Which Potency does the source give for `COc1cc2cc(CN(CCN3CCOCC3)C(=O)Nc3ccc(F)cc3)c(=O)[nH]c2cc1OC` here?
**A.** Its Potency is “inactive”.

**Q.** For `Cc1ccc(C(O)(COC(=O)C(C)C)COC(=O)C(C)C)c(O)c1`, which Potency is on record?
**A.** The Potency was “inactive”.

**Q.** With `CSc1nc(-c2ccccc2)nc(C(Cl)Cl)n1` as the compound, how does the Potency read?
**A.** Its Potency is “inactive”.

**Q.** Which Potency does the source give for `CC1CC(C)CN(CCCNC(=O)CN2C(=O)CSc3ccc(S(=O)(=O)N4CCOCC4)cc32)C1` (centres undefined) here?
**A.** Its Potency is “inactive”.

**Q.** With `Nc1ccc(S(=O)(=O)c2ccccc2)nc1` as the compound, how does the Potency read?
**A.** Its Potency is “inactive”.
